Where a name gives a salt, the structure may show the parent alone.
tested on: Danio rerio larvae Tg(actc1b:ZsGreen-LC3), 3 dpf; assay: LC3 puncta relative area vs vehicle, with NH4Cl (autophagic flux) (log2 fold change); higher = more autophagy; details: 10 µM; treatment time 16 h; NH4Cl: + 100 mM, 4 h
Protocol: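 Transgenic Tg(actc1b:ZsGreen-map1lc3) zebrafish larvae (2 dpf) were treated for 16 h with Tocris library compounds at 10 µM (n = 12 larvae per compound). Skeletal-muscle LC3 puncta area relative to body area was measured by high-content confocal imaging before and after 4 h of 100 mM NH4Cl (autophagic flux), normalised to vehicle (DMSO), and reported as log2 fold change.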

In order of falling “LC3 puncta (log2)” value:
1. N=C(NCc1ccc(Cl)cc1)SCCCc1c[nH]cn1 [Clobenpropit dihydrobromide]  0.922
2. C(=C\c1ccccc1)/CN1CCN(CCOC(c2ccccc2)c2ccccc2)CC1  0.791
3. Fc1ccc(C(OCCN2CCN(CCCc3ccccc3)CC2)c2ccc(F)cc2)cc1  0.781
4. O=c1[nH]oc2c1CCNC2 [THIP hydrochloride]  0.742
5. CCCN(CCC)[C@@H]1CCc2c(OC)cccc2[C@@H]1C [(+)-UH 232 maleate]  0.738
6. Cc1nc(N)sc1CCN [Amthamine dihydrobromide]  0.697
7. N[C@@H](Cn1oc(=O)[nH]c1=O)C(=O)O [L-Quisqualic acid]  0.686
8. CN1[C@@H]2CC[C@H]1C[C@@H](OC(=O)c1cc(Cl)cc(Cl)c1)C2  0.686
9. CC(C)C[C@H]1C(=O)N2CCC[C@H]2[C@]2(O)O[C@](NC(=O)[C@@H]3C=C4c5cccc6[nH]c(Br)c(c56)C[C@H]4N(C)C3)(C(C)C)C(=O)N12 [Bromocriptine mesylate]  0.623
10. C[C@H](N)Cc1cnc[nH]1  0.58
11. S=C=Nc1cccc(C2(N3CCCCC3)CCCCC2)c1 [Metaphit]  0.576
12. NCCc1c[nH]c2ccc(C(N)=O)cc12 [5-Carboxamidotryptamine maleate]  0.571
13. Cn1cnc(CCN)c1 [N?-Methylhistamine dihydrochloride]  0.559
14. c1ccc(CCCCN2CCC(c3ccccc3)CC2)cc1 [4-PPBP maleate]  0.486
15. CN1C[C@H](CNC(=O)OCc2ccccc2)C[C@@H]2c3cccc4c3c(cn4C)C[C@H]21 [Metergoline]  0.408
16. c1ccc(C2CNCc3ccccc32)cc1 (configuration not stated) [4-Phenyl-1,2,3,4-tetrahydroisoquinoline hydrochloride]  0.39
17. CC[N+](CC)(CCCNC1=CC(=O)C(NCCC[N+](CC)(CC)Cc2ccccc2)=CC1=O)Cc1ccccc1 [Benzoquinonium dibromide]  0.386
18. CCCN[C@@H]1CCc2c(OC)cccc2[C@@H]1C [(+)-AJ 76 hydrochloride]  0.353
19. c1ccc(CCCN2CCN(CCOC(c3ccccc3)c3ccccc3)CC2)cc1  0.346
20. CCC(Oc1ccc(Cl)cc1)C(=O)OC1C[C@H]2CC[C@@H](C1)N2C (some centres not stated) [SM-21 maleate]  0.294
21. N[C@@]1(C(=O)O)CC[C@@H](C(=O)O)C1  0.292
22. CN1C(=O)CCS(=O)(=O)C1c1ccc(Cl)cc1 (configuration not stated) [Chlormezanone]  0.287
23. O=C1CCCN1CC#CCN1CCCC1 [Oxotremorine sesquifumarate]  0.192
24. CC(C(=O)OC1CC2CCC(C1)N2C)c1ccc(Br)cc1 (configuration not stated) [PG-9 maleate]  0.169
25. CC(=O)N1CC[N+](C)(C)CC1 [4-Acetyl-1,1-dimethylpiperazinium iodide]  0.151
26. COc1ccc(CNC(=O)/C=C/c2ccc3[nH]cc(CCN(C)C)c3c2)cc1  0.115
27. NCC(CS(=O)(=O)O)c1ccc(Cl)cc1 (configuration not stated) [Saclofen]  -0.0138

— the supplement of paper PMC12532568
